According to PubChem BioAssay AID651599 (National Center for Advancing Translational Sciences (NCATS), 2012):
Records with an inconclusive call do not appear. A call without a number means that no potency is given here. Activity calls are given as the source filed them. Calls follow the shape of the dose curve; as a rule, active = well fitted inhibition curve with a large enough effect; inconclusive = small, poorly fitted or top-dose-only effect; inactive = no such curve, though single readings can be large or run the other way.

Target: Tumor susceptibility gene 101 protein (Homo sapiens) (UniProt Q99816)
Sequence (Q99816 whole entry, looked up): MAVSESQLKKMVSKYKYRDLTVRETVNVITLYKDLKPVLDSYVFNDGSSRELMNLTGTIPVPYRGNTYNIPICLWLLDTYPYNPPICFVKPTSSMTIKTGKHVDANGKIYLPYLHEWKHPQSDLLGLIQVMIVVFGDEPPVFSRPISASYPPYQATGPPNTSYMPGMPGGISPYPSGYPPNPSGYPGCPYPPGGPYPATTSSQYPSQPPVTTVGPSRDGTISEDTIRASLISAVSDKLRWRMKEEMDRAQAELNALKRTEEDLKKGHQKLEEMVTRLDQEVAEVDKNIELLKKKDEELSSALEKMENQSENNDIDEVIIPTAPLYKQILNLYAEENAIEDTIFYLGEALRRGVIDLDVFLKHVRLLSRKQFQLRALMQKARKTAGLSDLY
Experiment: qHTS Assay for Iinhibitors of HIV-1 Budding by Blocking the Interaction of PTAP/TSG101: Hit Validation in TR assay
Summary of the method: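 Fluorescence polarization: Tsg101 binding domain (10 uM final) with Texas Red-labelled PTAP peptide (50 nM final) in HEPES pH 7.5, 0.15 M NaCl, Tween 20, EDTA, TCEP; 20 min binding at room temperature after compound addition.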
Potency is read from the fitted curve at half-maximal effect.

Row | Structure (SMILES) | Potency
1 | COc1ccc(Nc2nc(-c3cccnc3)nc3ccccc23)cn1 | inactive
2 | Cc1ccc2nc(-c3ccco3)c(Nc3ccccc3)n2c1 | inactive
3 | Cc1cc(C=C2C(=O)c3ccccc3C2=O)c(C)n1-c1ccc(Cl)cc1 | inactive
4 | Fc1ccc(C2=CC(c3ccco3)n3ncnc3N2)cc1 (stereo not given) | inactive
5 | COC(=O)C[C@H]1c2cc(F)ccc2S(=O)(=O)N1c1ccccc1 | inactive
6 | CN1CCCc2cc3c(C(F)(F)F)cc(=O)oc3nc21 | inactive
7 | O=C(C1=NN(c2ccccc2)C2C(=O)N(c3ccccc3)C(=O)C12)c1ccccc1 (stereo not given) | inactive
8 | CN(C)c1ccc(/C=C2\SC(=O)N(CC(O)Cn3c4ccccc4c4ccccc43)C2=O)cc1 (stereo not given) | inactive
9 | COc1ccccc1N1C(C)=CC(=C(C#N)c2nc3ccccc3s2)C=C1C | inactive
10 | Cc1c2ccccc2nc2c(F)c(N(C)C)c(F)c(F)c12 | inactive
11 | COc1cccc2c1C(=O)c1c(O)c3c(c(O)c1C2=O)CC(O)(C(C)=O)CC3OC1CC(N(C)C)C(O)C(C)O1 (stereo not given) | inactive
12 | CCCCn1c(SCC(=O)c2cc(OC)ccc2OC)nc2cc(S(N)(=O)=O)ccc21 | inactive
13 | O=C1c2cccc3c(O)ccc(c23)C(=O)N1c1ccc(Cl)cc1 | inactive
14 | CC(C)CSC1=NSC2=NC(=O)/C(=C\c3coc4ccccc4c3=O)C(=N)N12 | inactive
15 | CCCn1c(O)c(N=Nc2ccc3ccccc3n2)c2ccccc21 | inactive
16 | O=C1/C(=N\S(=O)(=O)c2cccs2)C([n+]2ccccc2)=C([O-])c2ccccc21 | inactive
17 | CCCn1c(=N)c(S(=O)(=O)c2ccccc2)cc2c(=O)n3cccc(C)c3nc21 | inactive
18 | COc1ccc2nc(N3CCCC3)c(C#N)cc2c1 | inactive
19 | CC(=O)c1ccc(N2C(=O)C3C(C2=O)C(C(=O)c2ccc(Cl)cc2)N2CCCC32)cc1 (stereo not given) | inactive
20 | CN(C)c1ccc(N=Cc2nc(-c3ccccc3)oc2O)cc1 | inactive
21 | c1ccc2[nH]c3cc4ncnc4cc3nc2c1 | inactive
22 | O=S(=O)([N-]c1nc2ccccc2nc1-[n+]1ccc(-c2ccncc2)cc1)c1ccccc1 | inactive
23 | CCOC(=O)c1ccc(NC(=O)CSc2nc(-c3cccs3)cc(C(F)(F)F)c2C#N)cc1 | inactive
24 | S=C(Nc1ccc(N2CCOCC2)cc1)Nc1ccc2nc(-c3ccco3)c(-c3ccco3)nc2c1 | inactive
25 | CCc1cccc(CC)c1NC(=O)CSc1nnc(C2CC2)n1C | inactive
26 | CCCCC(=O)NC1=NC(=O)C(C)(C)S1 | inactive
27 | CSC1=NSC2=NC(=O)/C(=C/c3coc4ccc(O)cc4c3=O)C(=N)N12 | inactive

Row | Structure (SMILES) | Potency
28 | Cc1cc(Br)ccc1NC(=O)c1sc2nc3n(c(=O)c2c1C)CCCC3 | inactive
29 | Cn1cc(/C=C(\C#N)C(=O)Nc2ccccc2O)c2ccccc21 | inactive
30 | COc1ccc(N=Nc2nc3cc(Br)c(Br)cc3n2C)c(OC)c1 | inactive
31 | O=c1[nH]c2c(s1)C=Nc1ccccc1N2 | inactive
32 | O=C(CN1C(=O)c2ccccc2S1(=O)=O)Nc1ncc(Cl)cc1Cl | inactive
33 | CC1CC=C2C(C#N)=C(N)C(C#N)(C#N)C(c3cccs3)C2C1 (stereo not given) | inactive
34 | CCN1CCc2c(sc(NC(=O)Nc3ccc(Cl)c(Cl)c3)c2C(N)=O)C1 | inactive
35 | COC(=O)c1cc(N2CCN(C)CC2)nc2ccccc12 | inactive
36 | Oc1oc(-c2ccccc2)nc1C=Nc1cccc2ccccc12 | inactive
37 | C(=N\NC1=Nc2cccc3cccc1c23)/c1ccccc1 | inactive
38 | Nc1nnnn1/N=C/c1cc(Cl)cc(Cl)c1O | inactive
39 | CCCNc1c(F)c(F)c2c(C)c3ccccc3nc2c1F | inactive
40 | COc1cccc2c1C(=O)c1c(O)c3c(c(O)c1C2=O)C[C@@](O)(C(C)=O)C[C@@H]3O[C@H]1C[C@H](N)[C@H](O)[C@H](C)O1 | 20.6 µM (active)
41 | CCCCOC(=O)c1ccc(NC(=O)/C(C#N)=C/c2ccc(-c3ccccc3)o2)cc1 | inactive
42 | CCOc1ccc(-c2nn(-c3ccccc3)cc2/C=C2\SC(=S)N(C3CCS(=O)(=O)C3)C2=O)cc1 (stereo not given) | inactive
43 | CCN(CC)C1=CC2=CC(=C(C#N)C#N)CCC2CC1 (stereo not given) | inactive
44 | COc1ccc(C2C(C(=O)c3cccs3)=C(O)C(=O)N2c2nnc(C)s2)cc1OC (stereo not given) | inactive
45 | CCNc1cccc2c1C(=O)N(C)C2=O | inactive
46 | O=C1c2ccccc2-c2onc3ccc(NCc4ccco4)c1c23 | inactive
47 | CCCCCCn1c(=O)[nH]c2nc3cc(N)ccc3nc2c1=O | inactive
48 | CCn1c(/C=C/c2cc[n+](C)cc2)nc2ccccc21 | inactive
49 | Cn1c(=O)cc2c3c(c(N4CCCCC4)ccc31)C(=O)c1ccccc1-2 | inactive
50 | O=C(Cc1nc2ccccc2[nH]c1=O)c1ccccc1 | inactive
51 | CCN(CC)S(=O)(=O)c1ccc(C(=O)/C=C/c2ccc(-c3ccc([N+](=O)[O-])cc3)o2)cc1 | inactive
52 | N#CC(C(=O)NC1CC1)c1nc2ccccc2nc1N1CCCC1 (stereo not given) | inactive
53 | Cc1cc(=O)oc(C)c1C(=O)Nc1ccc2ncccc2c1 | inactive
54 | COc1ccc(-c2onc3ccc(Br)cc23)cc1 | inactive

Row | Structure (SMILES) | Potency
55 | COc1ccc(/C=C2/N=C(c3cccs3)OC2=O)cc1OC(C)C | inactive
56 | COc1cccc(/C(O)=C/c2nc3ccc(C(=O)NCCc4ccc(Cl)cc4)cc3[nH]c2=O)c1 | inactive
57 | CN1c2ccc(C=O)c3c(C=O)ccc(c23)N(C)C1(C)C | inactive
58 | O=C1/C(=C/c2ccco2)Oc2c1ccc(O)c2CN1CCCCC1 | inactive
59 | COc1cc(OC)c(-c2c3cc(O)c(=O)cc-3oc3cc(O)c(O)cc23)cc1OC | inactive
60 | COc1ccc(OC)c(-c2c3cc(O)c(=O)cc-3oc3cc(O)c(O)cc23)c1 | 32.6 µM (active)
61 | C1=C(c2ccc(-c3ccccc3)cc2)Nc2ncnn2C1c1ccco1 (stereo not given) | inactive
62 | Oc1ccc2nnc3c(Br)cnn3c2c1 | inactive
63 | CC(=O)OCCn1c2nc(=O)[nH]c(=O)c-2nc2cc(C)c(C)cc21 | inactive
64 | CC(C)CCN1C(=O)c2cccc3c(N)ccc(c23)C1=O | inactive
65 | O=c1[nH]c(S)c(/C=C2\C=Nc3ccccc32)s1 | inactive
66 | Cn1c(O)c(N=Nc2ccc(F)cc2)c2ccccc21 | inactive
67 | COc1ccc(-c2cc(C(=O)N3CC(C)CC(C)C3)c3ccccc3n2)cc1OC (stereo not given) | inactive
68 | COc1ccc(OC)c(/C=C(\C#N)c2nc(-c3ccc(F)cc3)cs2)c1 | inactive
69 | CCN1CCc2c(sc(NC(=O)CSc3ccccc3)c2-c2nc3ccccc3s2)C1 | inactive
70 | Oc1ccc2ccccc2c1N=Nc1nccs1 | inactive
71 | Cc1nc2nc(-c3cccs3)cn2nc1C | inactive
72 | NC(=O)CSc1nc2c(sc3ccccc32)c(=O)n1CCCC(=O)NCC1CCCO1 (stereo not given) | inactive
73 | COc1cccc(C2C3CN(C)CC=C3C(C#N)=C(N)C2(C#N)C#N)c1OC (stereo not given) | inactive
74 | CCC/C(C#Cc1ccc(N(C)C)cc1)=C1/c2ccccc2C(=O)N1c1ccccc1 | inactive
75 | CC(=O)Nc1ccc(N=Cc2c(O)c(C(=O)Nc3ccccc3)cc3ccccc23)cc1 | inactive
76 | Cc1cc[n+](-c2[nH]c(=O)sc2/C=N/N=C(\[O-])c2ccccc2)cc1C | inactive
77 | CCCCn1c(=O)[nH]c2nc3cc(N)ccc3nc2c1=O | 11.6 µM (active)
78 | CCCCCCc1cc2cc(C(=O)NC)c(=N)oc2cc1O | inactive
79 | O=Cc1nccc2ccccc12 | inactive
80 | COc1ccc(OC)c2cc3ccccc3cc12 | inactive
81 | Cc1ccccc1N1C(=O)c2cccc3c(N(C)CCO)ccc(c23)C1=O | 32.6 µM (active)

Row | Structure (SMILES) | Potency
82 | CCCCNc1ccc2c3c(cccc13)C(=O)N(CCCC)C2=O | inactive
83 | CN(C)CCNc1ccc2ncn3c4ccc(O)cc4c(=O)c1c23 | inactive
84 | CC1CCc2cccc3c2N1c1cc(C#N)c(C#N)cc1O3 (stereo not given) | inactive
85 | Cn1c(/C(C#N)=C/c2ccc(-c3ccc(S(N)(=O)=O)cc3)o2)nc2ccccc21 | inactive
86 | Cc1cc2c(cc1C)NC(c1c(C)n(C)n(-c3ccccc3)c1=O)C1=C(CC(C)(C)CC1=O)N2 (stereo not given) | inactive
87 | Cc1ccc(CNC(=O)C2CCCN(S(=O)(=O)c3c(C)[nH]c(=O)[nH]c3=O)C2)cc1 (stereo not given) | inactive
88 | O=C(Nc1ccccc1F)C(=Cc1sc(N2CCOCC2)nc1-c1ccccc1)C(=O)Nc1ccccc1F | inactive
89 | Cc1nn(C)c(C)c1N1C(=O)c2cccc3c(N)ccc(c23)C1=O | inactive
90 | N#Cc1c(C#N)c(O)c2ccccc2c1O | inactive
91 | O=C1Nc2ccc(Cl)cc2C12Nc1ccccc1-c1nnc(SCc3ccccc3F)nc1O2 (stereo not given) | inactive
92 | Nc1ccc2nc3c(=O)[nH]c(=S)[nH]c3nc2c1 | inactive
93 | Cc1ccc(NC(=O)/C(C#N)=C(\N)C(Cl)(Cl)Cl)nc1 | inactive
94 | Cc1ccc(C)c2nc3sc(C(=O)N4CCCc5ccccc54)c(N)c3cc12 | inactive
95 | COc1ccc(-c2onc3ccc(C(C)=O)cc23)cc1 | inactive
96 | O=[N+]([O-])c1cc(Cl)cc(/C=N/NC(=S)Nc2ccc(S(=O)(=O)N3CCOCC3)cc2)c1O | inactive
97 | CN1CC=C2C(C#N)=C(N)C(C#N)(C#N)[C@H](c3ccoc3)[C@H]2C1 | inactive
98 | O=C(C1=NN(c2ccccc2)C2C(=O)N(c3cccc(Cl)c3)C(=O)C12)c1ccccc1 (stereo not given) | 29.1 µM (active)
99 | CC1CCN(Cc2c(O)ccc3c2O/C(=C\c2ccco2)C3=O)CC1 | inactive
100 | O=c1ccc2cc3c4c(c2o1)CCCN4CCC3 | inactive
101 | CCOC(=O)N1CCN(c2nc3ccccc3nc2C(C#N)S(=O)(=O)c2ccc(C)cc2)CC1 (stereo not given) | inactive
102 | Cc1c2ccccc2nc2c(F)c(NC(C)C)c(F)c(F)c12 | inactive
103 | COc1ccc(C(=O)c2sc3nc(C)cc(-c4cccs4)c3c2N)cc1 | inactive
104 | COC(=O)c1c(NC(=O)CC2Nc3cc(C)c(C)cc3NC2=O)sc(C)c1C (stereo not given) | 2.91 µM (active)
105 | CCc1ccc[n+](-c2[nH]c(=O)sc2/C=N/NC([S-])=Nc2ccccc2)c1 | inactive
